Source: PubChem BioAssay AID455 (Sanford-Burnham Center for Chemical Genomics, 2006)
Hit rate of the full screen: of about 10,000 compounds, about 20 (0.2%) were called active.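 The calls were made as follows: active = a compound raising TNF-alpha-driven VCAM-1 surface staining, with its hit status upheld on visual or statistical review; inactive = the rest, including hits rejected on review.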 This excerpt belongs to a sample that is enriched for actives.

experiment: boosters of cytokine-driven VCAM-1 levels – cell-based, plate reader, pooled HUVEC, TNFa stimulus (AID 455); conditions: HUVEC TNFa-induced VCAM-1 immunofluorescence; hits give high values, 100% set by best visually verified hit,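 tested at 5 µM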;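 as to augmentation: 0% = TNFa plus DMSO wells and 100% = a visually confirmed top hit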

Structure (SMILES) | augmentation
CCCCSc1nnc([C@H](C)NC(=O)OC(C)(C)C)o1 | inactive
Cc1csc(NC(=O)c2ccccc2C(=O)O)n1 | inactive
c1ccc2nc(-c3nc4ccccc4[nH]3)ccc2c1 | inactive
Nc1nc(N2C(=O)C3CC=CCC3C2=O)nn1-c1ccccc1 (stereo unspecified) | inactive
O=C(Nc1ccccc1-c1nc2ccccc2o1)c1ccc2c(c1)OCCO2 | inactive
CN(Cc1ccccc1)S(=O)(=O)c1ccc(S(=O)(=O)N2CCN(CCC#N)CC2)cc1 | inactive
CCCCN(CCCC)C(=O)CN(C)S(=O)(=O)c1ccc2c(c1)n(C)c(=O)c(=O)n2C | inactive
CCOC(=O)c1c(NC(=O)Cn2c(=O)oc3ccccc32)oc(C)c1C(C)=O | inactive
CCOc1ccccc1N1C(=O)CC(Sc2ncccc2C(=O)O)C1=O (stereo unspecified) | inactive
Cn1cccc1-c1nc2ccc(NC(=O)c3ccco3)cc2[nH]1 | 65.1% (inactive)
Cc1ccc2[nH]c(=O)c(C(c3nnnn3CCc3ccccc3)N3CCOCC3)cc2c1 (stereo unspecified) | inactive
CC(C)NC(=O)CSc1nc2ccccc2n1-c1ccccc1 | inactive
CC(C)n1nc(C(=O)Nc2nc3ccc(S(C)(=O)=O)cc3s2)c2ccccc2c1=O | inactive
COc1ccc(C(=O)N2CCCc3ccccc32)cc1 | inactive
COc1cccc(-n2c(C)nc3c(cnn3-c3ccc(Cl)cc3)c2=O)c1 | inactive
COC(=O)C1C2C=CC3(CN(CC4CCCO4)C(=O)C13)O2 (stereo unspecified) | inactive
CN(C)c1ccc(C=Nc2ccc(N(C)C)cc2)cc1 | inactive
c1coc(Cn2nnnc2CN2CCN(C3CCCC3)CC2)c1 | inactive
CCOC(=O)N1CCN(C(=O)COc2ccc(Br)cc2Cl)CC1 | 61.2% (inactive)
O=C(Cn1c(NCCO)nc2ccccc21)c1ccccc1 | inactive
COc1ccc(Cn2c(CCCO)nc3ccccc32)cc1OC | inactive
Cc1ccc(O)c(-c2cc3ccccc3[nH]2)c1 | inactive
O=C(NCCN1CCOCC1)NC1(C(F)(F)F)Oc2ccc(Cl)cc2O1 (stereo unspecified) | inactive
CCOC(=O)C1=C(c2ccccc2)NC(=O)NC1c1ccc(N(C)C)cc1 (stereo unspecified) | 63.8% (active)

Structure (SMILES) | augmentation
COc1ccc(-c2oc3ncn(CCN4CCOCC4)c(=N)c3c2-c2ccc(OC)cc2)cc1 | inactive
COc1ccc(C(=O)Nc2nc(C)c(C(=O)N(C)C)s2)cc1OC | inactive
COCCn1c(-c2ccc(OC)c(OC)c2)nc2ccccc21 | 100% (active)
O=C(Nc1ccc2c(c1)OCO2)N1CCN(c2ncccn2)CC1 | inactive
O=C1CCCN1Cc1ncnn1-c1ccccc1 | inactive
COc1ccc(NC(=O)CSc2nnc(Cc3cccn3C)n2-c2ccc(F)cc2)cc1 | inactive
COc1cc2[nH]c(=O)c(C(=O)NCCCN3CCCCC3)c(O)c2cc1OC | inactive
Cc1cc2c(=O)n(CC(=O)N3CCN(c4ccccc4)CC3)cnc2s1 | inactive
Cc1nc2cc(-n3ccc(=O)cc3)ccc2n1-c1ccccc1 | inactive
CN(C)c1cccc(C(=O)OCC(=O)NCc2ccco2)c1 | inactive
CCOC(=O)c1cc(CC)sc1NC(=O)COC | inactive
O=C(c1ccc(S(=O)(=O)N2CCOCC2)cc1)N(c1ccc(F)cc1)C1C=CS(=O)(=O)C1 (stereo unspecified) | inactive
CCOC(=O)CN1C2=NCCN2c2ccccc21 | inactive
COc1ccc(S(=O)(=O)Nc2ccc(F)c(F)c2)cc1Cl | inactive
CCCCn1c(SCc2cccnc2)nc2c1c(=O)n(C)c(=O)n2C | inactive
COc1ccc(S(=O)(=O)Nc2ccc(S(=O)(=O)N3CCCCC3)cc2)cc1OC | inactive
CCc1ccccc1NC(=O)C(CC)Sc1nc2cc3c(cc2c(=O)n1Cc1ccco1)OCO3 (stereo unspecified) | inactive
O=C(O)c1ccc2c3c(ncnc13)-c1ccccc1C2=O | inactive
COc1ccc(OC)c(NC(=O)C2C3CC4OC(=O)C2C4C3)c1 (stereo unspecified) | inactive
CCN(CC)CCCNS(=O)(=O)c1ccc(OC)cc1 | inactive
CCOC(=O)Cc1cc(=O)n2[nH]c(C)c(-c3ccc(OC)cc3)c2n1 | inactive
CCOC(=O)c1ccccc1NC(=O)CSc1nc2c(c(=O)n(C)c(=O)n2C)n1C | inactive
CC(C)N=c1cc2n(-c3ccc(Cl)cc3)c3ccccc3nc-2cc1Nc1ccc(Cl)cc1 | 74% (active)
Cc1ccc(NC(=O)CSc2nnc(CSc3nc(C)cc(C)n3)n2Cc2ccco2)c(C)c1 | inactive

Structure (SMILES) | augmentation
CCCC(=O)Nc1cc(C)c2c(=O)oc3ccccc3c2n1 | inactive
COc1ccc(S(=O)(=O)NCc2ccc(C(=O)O)cc2)cc1 | inactive
CC(C)C(=O)N1CCN(c2nc(-c3ccccc3)c3c(c2C#N)CCCC3)CC1 | inactive
CCn1c(=S)ccc2ccc(OC)cc21 | inactive
Cc1ccn2cc(CCNC(=O)CC(C)(C)C)nc2c1 | inactive
Cc1ccc(C)c(CSc2nnc(CCN)o2)c1 | inactive
O=C(CSc1nnc(-c2ccncc2)o1)Oc1ccccc1 | inactive
COc1ccccc1C(O)P(=O)(OC(C)C)c1ccc(N(C)C)cc1 (stereo unspecified) | inactive
CCC(=O)N1CCc2cc(S(=O)(=O)CCC(=O)Nc3nc(C)cs3)ccc21 | inactive
C=CCn1c(-c2ccc(OC)cc2)nc2ccccc21 | inactive
Cc1cc(C)c2c(n1)nn1c(C3CC3)cc(C(F)(F)F)nc21 | inactive
CN(CCNC(=O)c1ccc(N2CCCC2=O)cc1)CCc1ccccc1 | inactive
COc1ccc(N2CCN(CCNS(=O)(=O)c3cccc4nsnc34)CC2)cc1 | inactive
Cc1cc(NC(=O)CCCN2C(=O)c3cccnc3C2=O)no1 | 50.9% (active)
CC(=O)N1C(=O)C2(C(C#N)=C(N)Oc3cc(C)oc(=O)c32)c2ccccc21 (stereo unspecified) | inactive
O=c1oc2c3c4c(cc2s1)CCCN4CCC3 | inactive
O=c1c2cn[nH]c2nc(SCc2ccc3c(c2)OCCO3)n1-c1ccccc1 | inactive
CCOc1ccc(OCC)c(NC(=O)CCCN2C(=O)c3cccnc3C2=O)c1 | inactive
CCOC(=O)c1[nH]c2ccccc2c1NC(=O)C(CC)CC | inactive
CC(=O)c1ccccc1Oc1nc(CN2CCOCC2)nc2scc(-c3cccs3)c12 | inactive
Cc1noc(C)c1COc1cccc(C(=O)Oc2ccc3c(c2)OCO3)c1 | inactive
CC(=O)Nc1cc(N2C(=O)CCC2=O)ccc1Cl | inactive
CC(=O)c1cccc(NC(=O)N2C3CCC2CC(O)(c2cccnc2)C3)c1 (stereo unspecified) | inactive
